Results as given in publication PMC7862700, “An all-to-all approach to the identification of sequence-specific readers for epigenetic DNA modifications on cytosine”.

Experiments:
Assay in all cases: DAPPL (digital affinity profiling via proximity ligation, sequencing); 10 mM Tris-HCl pH 7.5, 50 mM NaCl, 1 mM DTT, 4% glycerol, room temperature, 30 min; GST-TFs on glutathione beads, 16-mer random dsDNA library, 0.1% formaldehyde crosslink after washing; high values mean tight binding
Details in all cases: protein: recombinant; tags: N-terminal GST; dsDNA, one strand shown
[1] = biological target: T1, FLI1 (Homo sapiens, UniProt Q01543 1-452)
T1 sequence: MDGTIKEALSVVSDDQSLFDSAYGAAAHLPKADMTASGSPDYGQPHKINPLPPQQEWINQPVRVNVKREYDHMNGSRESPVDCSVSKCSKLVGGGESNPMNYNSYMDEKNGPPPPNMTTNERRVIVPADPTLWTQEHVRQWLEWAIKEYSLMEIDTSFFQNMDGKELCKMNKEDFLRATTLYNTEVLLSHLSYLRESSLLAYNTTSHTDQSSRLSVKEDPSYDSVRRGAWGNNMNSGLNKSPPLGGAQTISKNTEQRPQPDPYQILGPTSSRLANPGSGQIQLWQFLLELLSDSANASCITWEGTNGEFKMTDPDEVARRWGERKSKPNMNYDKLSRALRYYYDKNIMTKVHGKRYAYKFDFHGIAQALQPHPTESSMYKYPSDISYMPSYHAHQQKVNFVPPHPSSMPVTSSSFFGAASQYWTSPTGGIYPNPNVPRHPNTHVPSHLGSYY
Method in brief: (§1)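 Human transcription factors were made in yeast as GST fusions, captured on glutathione beads and barcoded with DNA. With a tag-only sample included, the pool was incubated with 200 nmole of a random double-stranded 16-mer DNA library in Tris/NaCl/DTT/glycerol buffer at room temperature for 30 min, then crosslinked with 0.1% formaldehyde after washing, ligated by proximity, amplified and sequenced. For binding signal, each hexamer's read frequency for a factor is divided by its frequency for the tag-only sample.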

[2] = biological target: T2, ELK1 (Homo sapiens, UniProt P19419 1-428)
T2 sequence: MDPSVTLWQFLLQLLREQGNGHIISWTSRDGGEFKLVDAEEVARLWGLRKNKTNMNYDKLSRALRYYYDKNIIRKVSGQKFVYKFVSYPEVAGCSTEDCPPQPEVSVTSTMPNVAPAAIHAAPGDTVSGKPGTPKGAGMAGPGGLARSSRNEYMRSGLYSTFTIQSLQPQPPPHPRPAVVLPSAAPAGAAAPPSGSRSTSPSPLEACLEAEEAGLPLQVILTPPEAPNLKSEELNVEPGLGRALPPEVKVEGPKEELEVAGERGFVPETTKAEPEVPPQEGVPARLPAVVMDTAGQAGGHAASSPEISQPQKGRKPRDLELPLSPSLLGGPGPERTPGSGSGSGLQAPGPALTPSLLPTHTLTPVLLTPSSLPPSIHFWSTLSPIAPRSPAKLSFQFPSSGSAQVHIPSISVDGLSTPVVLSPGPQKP
Method in brief: as §1

[3] = biological target: T3, GABPA (Homo sapiens, UniProt Q06546 1-454)
T3 sequence: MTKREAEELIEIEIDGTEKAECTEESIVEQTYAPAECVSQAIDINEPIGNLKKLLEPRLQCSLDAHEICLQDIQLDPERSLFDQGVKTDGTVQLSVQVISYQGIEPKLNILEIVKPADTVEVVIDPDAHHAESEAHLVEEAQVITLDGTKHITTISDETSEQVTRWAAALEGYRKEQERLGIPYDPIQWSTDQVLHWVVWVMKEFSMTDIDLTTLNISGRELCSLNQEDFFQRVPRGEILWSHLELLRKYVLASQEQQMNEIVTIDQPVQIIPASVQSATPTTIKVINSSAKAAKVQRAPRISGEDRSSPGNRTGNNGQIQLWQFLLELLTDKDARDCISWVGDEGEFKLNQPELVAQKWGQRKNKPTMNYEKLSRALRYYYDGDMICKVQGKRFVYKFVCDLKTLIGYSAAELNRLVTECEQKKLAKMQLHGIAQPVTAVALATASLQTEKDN
Method in brief: as §1

[4] = biological target: T4, ERG (Homo sapiens, UniProt P11308 1-479)
T4 sequence: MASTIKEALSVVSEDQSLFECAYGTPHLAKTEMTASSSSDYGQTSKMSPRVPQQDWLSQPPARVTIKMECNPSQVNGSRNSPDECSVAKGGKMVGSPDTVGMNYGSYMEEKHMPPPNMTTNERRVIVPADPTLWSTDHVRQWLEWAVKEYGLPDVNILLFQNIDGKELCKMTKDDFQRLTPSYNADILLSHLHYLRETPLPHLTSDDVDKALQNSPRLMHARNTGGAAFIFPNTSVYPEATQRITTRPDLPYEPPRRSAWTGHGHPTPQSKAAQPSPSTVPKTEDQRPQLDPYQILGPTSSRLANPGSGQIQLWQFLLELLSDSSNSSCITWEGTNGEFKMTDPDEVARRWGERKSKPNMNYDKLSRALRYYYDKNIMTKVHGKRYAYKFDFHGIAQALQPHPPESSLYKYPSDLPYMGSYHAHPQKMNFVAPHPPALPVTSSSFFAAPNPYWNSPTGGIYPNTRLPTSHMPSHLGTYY
Method in brief: as §1

[5] = biological target: ELF1 (Homo sapiens, UniProt P32519 1-619)
Sequence of ELF1 (P32519 whole entry): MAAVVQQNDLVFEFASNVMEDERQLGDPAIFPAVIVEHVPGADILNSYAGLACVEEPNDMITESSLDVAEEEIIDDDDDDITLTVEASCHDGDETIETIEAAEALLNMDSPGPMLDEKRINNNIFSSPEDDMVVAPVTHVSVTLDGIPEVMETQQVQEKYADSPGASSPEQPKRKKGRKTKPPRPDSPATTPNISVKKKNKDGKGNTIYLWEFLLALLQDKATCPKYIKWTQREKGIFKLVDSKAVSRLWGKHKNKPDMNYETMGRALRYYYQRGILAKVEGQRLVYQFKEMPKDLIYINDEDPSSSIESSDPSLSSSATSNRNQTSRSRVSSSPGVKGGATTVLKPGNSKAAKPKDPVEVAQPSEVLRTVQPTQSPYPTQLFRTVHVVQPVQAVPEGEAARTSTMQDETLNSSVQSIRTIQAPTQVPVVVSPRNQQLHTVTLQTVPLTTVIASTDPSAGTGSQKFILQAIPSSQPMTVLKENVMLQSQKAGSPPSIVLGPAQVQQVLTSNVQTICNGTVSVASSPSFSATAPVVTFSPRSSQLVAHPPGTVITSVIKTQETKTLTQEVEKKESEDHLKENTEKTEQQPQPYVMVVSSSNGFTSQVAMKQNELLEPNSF
Method in brief: as §1

[6] = biological target: T5, EHF (Homo sapiens, UniProt Q9NZC4 1-300)
T5 sequence: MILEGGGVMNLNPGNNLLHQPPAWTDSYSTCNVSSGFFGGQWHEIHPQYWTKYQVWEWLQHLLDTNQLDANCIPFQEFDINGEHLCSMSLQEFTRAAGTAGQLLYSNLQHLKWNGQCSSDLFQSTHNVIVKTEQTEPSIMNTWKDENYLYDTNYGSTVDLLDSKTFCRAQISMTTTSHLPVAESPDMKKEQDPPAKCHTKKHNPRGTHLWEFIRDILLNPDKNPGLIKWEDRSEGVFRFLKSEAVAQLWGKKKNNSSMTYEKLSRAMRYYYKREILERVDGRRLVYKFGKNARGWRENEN
Method in brief: as §1

[7] = biological target: SPI1 (Homo sapiens, UniProt P17947 1-270)
Method in brief: as §1

[8] = biological target: SPIB (Homo sapiens, UniProt Q01892 1-262)
Sequence of SPIB (Q01892 whole entry): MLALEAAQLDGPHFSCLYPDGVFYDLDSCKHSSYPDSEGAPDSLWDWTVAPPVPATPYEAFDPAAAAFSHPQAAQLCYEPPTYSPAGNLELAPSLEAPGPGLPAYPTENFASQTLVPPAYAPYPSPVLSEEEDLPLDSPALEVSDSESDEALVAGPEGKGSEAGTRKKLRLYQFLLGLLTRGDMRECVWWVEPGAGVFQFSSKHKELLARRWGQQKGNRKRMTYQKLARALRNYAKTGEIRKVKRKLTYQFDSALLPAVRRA
Method in brief: as §1

[9] = biological target: T6, ELK3 (Homo sapiens, UniProt P41970 1-407)
T6 sequence: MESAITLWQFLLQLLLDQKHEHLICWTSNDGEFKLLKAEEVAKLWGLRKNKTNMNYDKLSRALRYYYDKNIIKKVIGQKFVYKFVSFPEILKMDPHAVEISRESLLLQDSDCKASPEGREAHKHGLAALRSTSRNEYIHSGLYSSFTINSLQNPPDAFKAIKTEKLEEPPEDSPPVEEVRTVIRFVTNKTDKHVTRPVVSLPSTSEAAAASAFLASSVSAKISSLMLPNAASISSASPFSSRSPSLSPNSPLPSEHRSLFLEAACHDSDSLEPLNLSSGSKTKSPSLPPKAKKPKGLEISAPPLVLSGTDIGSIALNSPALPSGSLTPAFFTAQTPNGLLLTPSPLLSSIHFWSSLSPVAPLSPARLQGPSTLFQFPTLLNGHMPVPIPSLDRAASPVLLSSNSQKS
Method in brief: as §1

TACTCT
binding signal [1]: 1.37 fold enrichment (6-mer frequency, TF over GST control) | binding signal [2]: 1.5 fold enrichment (6-mer frequency, TF over GST control) | binding signal [3]: 1.52 fold enrichment (6-mer frequency, TF over GST control) | binding signal [4]: 1.34 fold enrichment (6-mer frequency, TF over GST control) | binding signal [5]: 1.42 fold enrichment (6-mer frequency, TF over GST control) | binding signal [6]: 1.45 fold enrichment (6-mer frequency, TF over GST control) | binding signal [7]: 1.44 fold enrichment (6-mer frequency, TF over GST control) | binding signal [8]: 1.33 fold enrichment (6-mer frequency, TF over GST control) | binding signal [9]: 1.56 fold enrichment (6-mer frequency, TF over GST control)

AATATG
binding signal [1]: 1.12 fold enrichment (6-mer frequency, TF over GST control) | binding signal [2]: 1.13 fold enrichment (6-mer frequency, TF over GST control) | binding signal [3]: 1.15 fold enrichment (6-mer frequency, TF over GST control) | binding signal [4]: 1.15 fold enrichment (6-mer frequency, TF over GST control) | binding signal [5]: 1.17 fold enrichment (6-mer frequency, TF over GST control) | binding signal [6]: 1.09 fold enrichment (6-mer frequency, TF over GST control) | binding signal [7]: 1.15 fold enrichment (6-mer frequency, TF over GST control) | binding signal [8]: 1.19 fold enrichment (6-mer frequency, TF over GST control) | binding signal [9]: 1.19 fold enrichment (6-mer frequency, TF over GST control)

CTTCAC
binding signal [1]: 1.47 fold enrichment (6-mer frequency, TF over GST control) | binding signal [2]: 1.42 fold enrichment (6-mer frequency, TF over GST control) | binding signal [3]: 1.38 fold enrichment (6-mer frequency, TF over GST control) | binding signal [4]: 1.45 fold enrichment (6-mer frequency, TF over GST control) | binding signal [5]: 1.45 fold enrichment (6-mer frequency, TF over GST control) | binding signal [6]: 1.41 fold enrichment (6-mer frequency, TF over GST control) | binding signal [7]: 1.37 fold enrichment (6-mer frequency, TF over GST control) | binding signal [8]: 1.41 fold enrichment (6-mer frequency, TF over GST control) | binding signal [9]: 1.38 fold enrichment (6-mer frequency, TF over GST control)

CTTTTT
binding signal [1]: 1.22 fold enrichment (6-mer frequency, TF over GST control) | binding signal [2]: 1.16 fold enrichment (6-mer frequency, TF over GST control) | binding signal [3]: 1.32 fold enrichment (6-mer frequency, TF over GST control) | binding signal [4]: 1.25 fold enrichment (6-mer frequency, TF over GST control) | binding signal [5]: 1.31 fold enrichment (6-mer frequency, TF over GST control) | binding signal [6]: 1.17 fold enrichment (6-mer frequency, TF over GST control) | binding signal [7]: 1.88 fold enrichment (6-mer frequency, TF over GST control) | binding signal [8]: 1.41 fold enrichment (6-mer frequency, TF over GST control) | binding signal [9]: 1.37 fold enrichment (6-mer frequency, TF over GST control)

ATTTAG
binding signal [1]: 1.13 fold enrichment (6-mer frequency, TF over GST control) | binding signal [2]: 1.07 fold enrichment (6-mer frequency, TF over GST control) | binding signal [3]: 1.27 fold enrichment (6-mer frequency, TF over GST control) | binding signal [4]: 1.02 fold enrichment (6-mer frequency, TF over GST control) | binding signal [5]: 1.15 fold enrichment (6-mer frequency, TF over GST control) | binding signal [6]: 1.14 fold enrichment (6-mer frequency, TF over GST control) | binding signal [7]: 1.11 fold enrichment (6-mer frequency, TF over GST control) | binding signal [8]: 1.16 fold enrichment (6-mer frequency, TF over GST control) | binding signal [9]: 1.09 fold enrichment (6-mer frequency, TF over GST control)

CGCTTC
binding signal [1]: 1.94 fold enrichment (6-mer frequency, TF over GST control) | binding signal [2]: 2.2 fold enrichment (6-mer frequency, TF over GST control) | binding signal [3]: 1.99 fold enrichment (6-mer frequency, TF over GST control) | binding signal [4]: 2.07 fold enrichment (6-mer frequency, TF over GST control) | binding signal [5]: 2.04 fold enrichment (6-mer frequency, TF over GST control) | binding signal [6]: 2.16 fold enrichment (6-mer frequency, TF over GST control) | binding signal [7]: 2 fold enrichment (6-mer frequency, TF over GST control) | binding signal [8]: 2.05 fold enrichment (6-mer frequency, TF over GST control) | binding signal [9]: 2.29 fold enrichment (6-mer frequency, TF over GST control)

AATACA
binding signal [1]: 1.28 fold enrichment (6-mer frequency, TF over GST control) | binding signal [2]: 1.3 fold enrichment (6-mer frequency, TF over GST control) | binding signal [3]: 1.38 fold enrichment (6-mer frequency, TF over GST control) | binding signal [4]: 1.33 fold enrichment (6-mer frequency, TF over GST control) | binding signal [5]: 1.35 fold enrichment (6-mer frequency, TF over GST control) | binding signal [6]: 1.3 fold enrichment (6-mer frequency, TF over GST control) | binding signal [7]: 1.28 fold enrichment (6-mer frequency, TF over GST control) | binding signal [8]: 1.31 fold enrichment (6-mer frequency, TF over GST control) | binding signal [9]: 1.27 fold enrichment (6-mer frequency, TF over GST control)

TATCTC
binding signal [1]: 1.19 fold enrichment (6-mer frequency, TF over GST control) | binding signal [2]: 1.32 fold enrichment (6-mer frequency, TF over GST control) | binding signal [3]: 1.39 fold enrichment (6-mer frequency, TF over GST control) | binding signal [4]: 1.18 fold enrichment (6-mer frequency, TF over GST control) | binding signal [5]: 1.29 fold enrichment (6-mer frequency, TF over GST control) | binding signal [6]: 1.35 fold enrichment (6-mer frequency, TF over GST control) | binding signal [7]: 1.15 fold enrichment (6-mer frequency, TF over GST control) | binding signal [8]: 1.38 fold enrichment (6-mer frequency, TF over GST control) | binding signal [9]: 1.25 fold enrichment (6-mer frequency, TF over GST control)
